Data: the supplement of paper PMC13380429

Legend:
[1] = tested on: Vero E6 infected with SARS-CoV-2; experiment: morphology score (similarity to uninfected cells); higher = more like uninfected cells; settings: 24 h
[2] = tested on: Vero E6 infected with SARS-CoV-2; experiment: SARS-CoV-2 infection rate relative to infected DMSO; higher = more infection, active = 60 or less; settings: 24 h

Row | SMILES | morphology score [1] | SARS-CoV-2 infection rate [2]
1 | C=C1C[C@@]2(O)O[C@@]3(C[C@H]2C(C)C)[C@@H](C)CC[C@@H]13 [curcumol] (10 µM) | 0.157 | 106% (inactive)
2 | CCNC(=O)NS(=O)(=O)c1sc(CC(C)C)cc1-c1ccc(Cn2c(-c3ccccc3)nc(OC)c2C=O)cc1 (10 µM) | 0.159 | 97% (inactive)
3 | CN1CCC(COc2cnc(-c3cccc(Cn4nc(-c5cccc(C#N)c5)ccc4=O)c3)nc2)CC1 (10 µM) | 0.207 | 100% (inactive)
4 | FC(F)(F)c1ccc(N2CCNCC2)nc1Cl (10 µM) | 0.273 | 89.5% (inactive)
5 | CCOC(=O)[C@H](Cc1ccccc1)NC(=O)c1cc(Cl)c(OCCN2CCN(C)CC2)c(Cl)c1O (10 µM) | 0.414 | 76.5% (inactive)
6 | Cc1c(Cl)cccc1S(=O)(=O)Nc1nc(CC(=O)N2CCN(C)CC2)cs1 (10 µM) | -0.053 | 110% (inactive)
7 | FC(F)(F)c1ccc(CNc2ccc(Cc3c[nH]c4ncccc34)cn2)cc1 (10 µM) | 0.0358 | 110% (inactive)
8 | OCc1cncc(F)c1 [5-fluoro-3-pyridyl-methanol] (10 µM) | 0.135 | 102% (inactive)
9 | O=C(CCCN1CCC(O)(c2ccc(Br)cc2)CC1)c1ccc(F)cc1 [bromperidol] (10 µM) | -0.0835 | 106% (inactive)
10 | O=C1c2ccccc2C(Cc2ccnc(F)c2)(Cc2ccnc(F)c2)c2ccccc21 (10 µM) | -0.17 | 113% (inactive)
11 | CCN(CC)CCOC(=O)c1cc(Cl)c(N)cc1OC (10 µM) | 0.128 | 104% (inactive)
12 | Cc1cc(C)c2c(c1)[C@@H](N(Cc1cc(C(F)(F)F)cc(C(F)(F)F)c1)c1nnn(C)n1)CCCN2C[C@H]1CC[C@H](C(=O)O)CC1 [evacetrapib] (10 µM) | 0.0498 | 97% (inactive)
13 | CCC(C)(C)C(=O)O[C@H]1C[C@@H](C)C=C2C=C[C@H](C)[C@H](CC[C@@H]3C[C@@H](O)CC(=O)O3)[C@H]21 [simvastatin] (0.833333 µM) | -0.0774 | 26.5% (active)
14 | O=c1[nH]c(CCl)nc2sc3c(c12)CCCC3 (10 µM) | 0.193 | 104% (inactive)
15 | CC(=O)O[C@]1(C(C)=O)CC[C@H]2[C@@H]3C=C(C)C4=CC(=O)CC[C@]4(C)[C@H]3CC[C@@]21C [megestrol-acetate] (10 µM) | 0.21 | 100% (inactive)
16 | CC(C)C(=O)OC[C@H]1O[C@@H](n2ccc(N)nc2=O)[C@](C)(F)[C@@H]1OC(=O)C(C)C [mericitabine] (10 µM) | 0.0222 | 102% (inactive)
17 | CC(C)NCC(O)COc1ccc(COCCOC(C)C)cc1 (centres undefined) [bisoprolol] (10 µM) | -0.0255 | 106% (inactive)
18 | O=[N+]([O-])c1cccc2c(Br)n[nH]c12 [3-bromo-7-nitroindazole] (10 µM) | 0.0979 | 110% (inactive)
19 | CC1(C)[C@@H](OC(=O)CCC(=O)O)CC[C@]2(C)[C@H]3C(=O)C=C4[C@@H]5C[C@@](C)(C(=O)O)CC[C@]5(C)CC[C@@]4(C)[C@]3(C)CC[C@@H]12 (10 µM) | 0.0746 | 106% (inactive)
20 | CCOc1cc2ncc(C#N)c(Nc3ccc(OCc4ccccn4)c(Cl)c3)c2cc1NC(=O)/C=C/CN(C)C [neratinib] (10 µM) | -0.265 | 102% (inactive)
21 | Cc1ccc(NC(=O)Nc2cc(C(F)(F)F)ccc2F)cc1Nc1ccc2c(c1)NC(=O)/C2=C\c1ccc[nH]1 (10 µM) | 0.567 | 51.5% (active)
22 | Clc1ccc(C(Cn2ccnc2)OCc2c(Cl)cccc2Cl)c(Cl)c1 (centres undefined) [isoconazole] (10 µM) | 0.222 | 104% (inactive)
23 | CCCNC(=O)Nc1ccc(Oc2ncnc3cc(OC)c(OC)cc23)cc1Cl (10 µM) | -0.0266 | 108% (inactive)
24 | Fc1ccc2c(CCNCc3cccc(OCC(F)(F)C(F)F)c3)c[nH]c2c1 [idalopirdine] (10 µM) | -0.145 | 114% (inactive)
25 | CN1CCN(C(=O)c2cc3cc(Cl)ccc3[nH]2)CC1 (10 µM) | -0.00911 | 111% (inactive)
26 | O=C(NCCO)c1cccc(-c2cc(Nc3ccc(OC(F)(F)F)cc3)ncn2)c1 (10 µM) | -0.0129 | 98.5% (inactive)
27 | CC(C)C[C@H](NC(=O)[C@H](Cc1ccccc1)NC(=O)c1cnccn1)B(O)O [bortezomib] (10 µM) | -0.0961 | 96.5% (inactive)
